Assay results reported in PubChem BioAssay AID1159580 (chemical genetic matrix, 2015).
Values joined by “and” are separate entries in the source; they are usually repeats but may differ in a detail not shown here. Equal entries are not always repeated. The whole screen tested about 5,500 compounds, of which about 2,000 (36%) were called active. Not shown: some 18% with an inconclusive outcome. Rule as the data show it: active = normalized growth mostly below about 0.91 (no sharp cut-off); inconclusive = no clear call, values can overlap the other calls; inactive = mostly above about 0.92. The list shows a part of the results.

Assay: chemical genetic growth profiling, strain panel (AID 1159580);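 also: tested at 20 µM; growth read once vehicle control cultures reached saturation at 30 °C; 1 = growth at the plate median or of vehicle wells; lower values mean less growth of the strain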
Conditions: S. cerevisiae deletion strains, growth OD

Measured: normalized growth

CC/C(=C(/CC)c1ccc(O)cc1)c1ccc(O)cc1
inactive: locus YAL026C, strain drs2, stronger effect = lower value 0.958 | locus YAL030W, strain snc1, stronger effect = lower value 1 | locus YBL061C, strain skt5, stronger effect = lower value 1 | locus YBR009C, strain hhf1, stronger effect = lower value 0.953 | locus YBR021W, strain FUR4, stronger effect = lower value 0.992 | locus YBR023C, strain chs3, stronger effect = lower value 0.984 | locus YBR171W, strain sec66, stronger effect = lower value 0.987 | locus YBR229C, strain ROT2, stronger effect = lower value 1 | locus YBR231C, strain swc5, stronger effect = lower value 1.03 | locus YBR279W, strain paf1, stronger effect = lower value 0.961 | locus YCL011C, strain gbp2, stronger effect = lower value 0.976 | locus YCL016C, strain dcc1, stronger effect = lower value 0.943 | locus YCL029C, strain bik1, stronger effect = lower value 0.962 | locus YCL061C, strain MRC1, stronger effect = lower value 1 | locus YCL069W, strain vba3, stronger effect = lower value 0.987 | locus YCR088W, strain abp1, stronger effect = lower value 1.02 | locus YDL005C, strain med2, stronger effect = lower value 1.01 | locus YDL035C, strain GPR1, stronger effect = lower value 0.867 | locus YDL040C, strain nat1, stronger effect = lower value 1.01 | locus YDL101C, strain DUN1, stronger effect = lower value 0.963 | locus YDL185W, strain tfp1, stronger effect = lower value 0.997 | locus YDL192W, strain arf1, stronger effect = lower value 0.991 | locus YDR001C, strain nth1, stronger effect = lower value 1.01 | locus YDR069C, strain doa4, stronger effect = lower value 1.02 | locus YDR101C, strain arx1, stronger effect = lower value 0.961 | locus YDR150W, strain NUM1, stronger effect = lower value 1.01 | locus YDR159W, strain sac3, stronger effect = lower value 0.905 | locus YDR297W, strain sur2, stronger effect = lower value 1 | locus YDR318W, strain mcm21, stronger effect = lower value 0.952 | locus YDR334W, strain swr1, stronger effect = lower value 1.04 | locus YDR335W, strain msn5, stronger effect = lower value 1.02 | locus YDR388W, stronger effect = lower value 0.991 | locus YDR392W, strain spt3, stronger effect = lower value 0.869 | locus YDR502C, strain sam2, stronger effect = lower value 0.955 | locus YEL003W, strain gim4, stronger effect = lower value 1 | locus YEL037C, strain rad23, stronger effect = lower value 1.01 | locus YEL061C, strain CIN8 (second series), stronger effect = lower value 1.03 | locus YEL061C, strain CIN8, stronger effect = lower value 0.999 | locus YER015W, strain faa2, stronger effect = lower value 0.945 | locus YER016W, strain bim1, stronger effect = lower value 0.958 | locus YER110C, stronger effect = lower value 1.03 | locus YER111C, strain swi4, stronger effect = lower value 1.05 | locus YER155C, strain BEM2 (second series), stronger effect = lower value 1.03 | locus YER155C, strain BEM2, stronger effect = lower value 0.979 | locus YER167W, strain BCK2, stronger effect = lower value 0.984 | locus YFR010W, strain ubp6, stronger effect = lower value 1.04 | locus YGL078C, strain dbp3, stronger effect = lower value 0.977 | locus YGL086W, strain mad1, stronger effect = lower value 0.955 | locus YGL167C, strain pmr1, stronger effect = lower value 0.995 | locus YGL173C, strain kem1, stronger effect = lower value 0.959 | locus YGL227W, strain vid30, stronger effect = lower value 1.03 | locus YGL240W, strain doc1, stronger effect = lower value 0.98 | locus YGL248W, strain PDE1, stronger effect = lower value 0.915 | locus YGL253W, strain hxk2, stronger effect = lower value 0.989 | locus YGR135W, strain pre9, stronger effect = lower value 0.962 | locus YGR252W, strain gcn5, stronger effect = lower value 0.921 | locus YHR013C, strain ard1, stronger effect = lower value 1.09 | locus YHR027C, strain rpn1, stronger effect = lower value 0.98 | locus YHR030C, strain SLT2, stronger effect = lower value 0.98 and 0.958 | locus YHR079C, strain IRE1 (second series), stronger effect = lower value 1.01 | locus YHR079C, strain IRE1, stronger effect = lower value 0.96 | locus YHR094C, strain hxt1, stronger effect = lower value 1 | locus YHR129C, strain ARP1, stronger effect = lower value 0.976 | locus YHR142W, strain chs7, stronger effect = lower value 1.03 | locus YHR200W, strain rpn10, stronger effect = lower value 0.991 | locus YIL066C, strain RNR3, stronger effect = lower value 0.937 | locus YIL073C, strain SPO22, stronger effect = lower value 1.21 | locus YIL125W, strain kgd1, stronger effect = lower value 0.995 | locus YIR030C, strain dcg1, stronger effect = lower value 0.998 | locus YJL092W, strain hpr5, stronger effect = lower value 1 | locus YJL095W, strain BCK1 (second series), stronger effect = lower value 0.982 | locus YJL115W, strain asf1, stronger effect = lower value 1.04 | locus YJL129C, strain trk1, stronger effect = lower value 0.94 | locus YJL134W, strain LCB3, stronger effect = lower value 1 | locus YJL154C, strain vps35, stronger effect = lower value 0.997 | locus YJL164C, strain tpk1, stronger effect = lower value 0.944 | locus YJL166W, strain qcr8, stronger effect = lower value 0.958 | locus YJL168C, strain set2, stronger effect = lower value 1 | locus YJL187C, strain SWE1 (second series), stronger effect = lower value 0.923 | locus YJR043C, strain POL32, stronger effect = lower value 0.952 | locus YJR066W, strain TOR1, stronger effect = lower value 0.938 | locus YJR075W, strain HOC1, stronger effect = lower value 0.959
active: locus YAL021C, strain ccr4, stronger effect = lower value 1.09 [resistant] | locus YDL074C, strain BRE1, stronger effect = lower value 0.776 | locus YDR137W, strain rgp1, stronger effect = lower value 0.49 | locus YDR162C, strain NBP2, stronger effect = lower value 0.754 | locus YDR195W, strain ref2 1.2 [resistant]
0.795 (active) and 0.97 (inactive): locus YJL095W, strain BCK1, stronger effect = lower value
